# Hits are enriched below; roughly 5.9% of the tested compounds scored in any of these assays.
# GLP-1R agonist = qHTS of GLP-1 Receptor Agonists | Glucagon-like peptide 1 receptor (Homo sapiens), P43220 | HEK293 GLP-1R CRE-luciferase, luminescence, 4-6 h; cells express a hypersensitive GLP-1R form | Potency, µM (doses to about 45.6 µM), without a hit: at the highest dose activation, actives largely listed as activators | actives 0.007% (n = 380,000) | AID 624172, 2012; note: % of control where 0% means no effect
# RORg inh = qHTS for inhibitors of ROR gamma transcriptional activity. actives 5.4% (n = 310,000). Potency, µM (doses to about 53.6 µM), inactives show top-dose activity change, negative = inhibition, most hits filed as inhibitors. Drosophila S2 Gal4-RORgamma UAS-luciferase reporter, 20 h; note: % is set by controls: 0 for no effect and ±100 for the full control effect; nearly all actives have a fitted effect of over 60% in size
# Target sequence (P51450 whole entry, looked up, the tested form may be a part): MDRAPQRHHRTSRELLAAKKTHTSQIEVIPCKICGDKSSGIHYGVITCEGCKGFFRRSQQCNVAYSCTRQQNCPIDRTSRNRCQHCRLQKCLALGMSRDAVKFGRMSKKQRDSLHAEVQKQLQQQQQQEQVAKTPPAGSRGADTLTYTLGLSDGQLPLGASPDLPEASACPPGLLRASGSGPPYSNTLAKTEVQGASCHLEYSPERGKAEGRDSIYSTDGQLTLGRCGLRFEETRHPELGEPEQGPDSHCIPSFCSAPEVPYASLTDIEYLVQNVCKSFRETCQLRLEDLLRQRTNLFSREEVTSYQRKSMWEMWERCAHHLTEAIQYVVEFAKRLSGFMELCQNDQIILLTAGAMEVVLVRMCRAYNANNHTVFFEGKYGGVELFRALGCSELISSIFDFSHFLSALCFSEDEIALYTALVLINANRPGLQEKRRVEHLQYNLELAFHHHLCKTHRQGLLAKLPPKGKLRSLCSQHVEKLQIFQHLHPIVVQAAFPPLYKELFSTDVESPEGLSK
#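 Drosophila Schneider cells stably carrying a metallothionein-driven Gal4 DBD–ROR gamma fusion and a UAS-Photinus luciferase reporter were exposed to compound for 1 hr, then induced with copper sulfate (700 uM final) for 20 hr at ambient temperature before luminescence reading.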
# GLP1R inv ag = qHTS of GLP-1 Receptor Inverse Agonists (Inhibition Mode) | Glucagon-like peptide 1 receptor (Homo sapiens), P43220 | Potency, µM (series often up to 38.3 µM), inactives show at the highest dose activity change, negative = inhibition, hits mostly inhibitors | AID 624417, 2012 | actives 1.6% (n = 410,000) | HEK293 GLP-1R CRE-luciferase, luminescence, 24 h; GLP-1R form is constitutively active; note: % is set by controls: 0 for no effect and ±100 for the full control effect; nearly all actives have a fitted effect of over 55% in size
#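 Readout was luciferase luminescence, measured 12 min after detection reagent at room temperature. Beforehand, GLP-1R reporter HEK293 cells had sat 12 h, then received compounds for 24 hr at 37 deg C.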
# GLP1R cytotox = qHTS of GLP-1 Receptor Inverse Agonists: Cytotox Screen; HEK293 cAMP-luciferase reporter cells, luminescence, 24 h; actives 0.13% (n = 410,000); Potency, µM (titrated, usually from 38.3 µM), without a hit: top-dose activity change, negative = inhibition, usual class: inhibitors;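 note: loss of luciferase light is scored as toxicity; % is set by controls: 0 for no effect and ±100 for the full control effect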
#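 Compound-treated cells are incubated 24 hr at 37 deg C under 5% CO2 after a 12 hour attachment period, then luciferase detection reagent is added and luminescence is measured following 12 min at room temperature; lowered signal indicates toxicity.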
# Gal4-VP16 FLuc = VP16 counterscreen qHTS for inhibitors of ROR gamma transcriptional activity; Potency, µM (series often up to 53.6 µM), without a hit: at the top dose activity, negative = inhibition, usual class: inhibitors; Drosophila S2 Gal4-VP16 UAS-luciferase, luminescence, 20 h; actives 3.5% (n = 310,000); AID 2546, 2010;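 note: Gal4-VP16 expression switched on by copper sulfate through the metallothionein promoter; % is set by controls: 0 for no effect and ±100 for the full control effect; nearly all actives have a fitted effect of over 50% in size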
# * hit, by the source's call; ? = inconclusive; . = no result shown; [ ] = another dose, or the depositor's remark. Calls come from the whole dose curve; as a rule, active = well fitted curve in the direction sought with a large enough effect; inconclusive = small, poorly fitted or top-dose-only effect, or another doubt; inactive = no such curve, though single readings can be large; an effect the other way counts as inactive or inconclusive. Potency is the fitted concentration of half-maximal effect.
SMILES,GLP-1R agonist,RORg inh,GLP1R inv ag,GLP1R cytotox,Gal4-VP16 FLuc
Cn1c(=O)c2c(nc(Sc3ncccn3)n2Cc2ccccc2Cl)n(C)c1=O,-12%,-2%,0%,-2%,-12%
CNC1=C(Cl)C(=O)c2ccncc2C1=O,.,2.8µM*,.,.,5.6µM*
Cc1cc(C)c(NC(=O)CSc2nnc(Cc3cccn3C)n2-c2ccc(F)cc2)c(C)c1,8%,28%,-25%,5%,-6%
C[C@H](NC(=O)[C@@H](N)Cc1ccc(O)cc1)C(=O)NCC(=O)N[C@H]1CSSC[C@@H](C(=O)O)NC(=O)[C@H](CO)NC(=O)[C@H]([C@@H](C)O)NC(=O)[C@H](Cc2ccccc2)NC(=O)[C@H]([C@@H](C)O)NC(=O)[C@H](CCCCN)NC(=O)[C@H](Cc2c[nH]c3ccccc23)NC(=O)[C@H](Cc2ccccc2)NC(=O)[C@H](Cc2ccccc2)NC(=O)[C@H](CC(N)=O)NC(=O)[C@H](CCCCN)NC1=O,.,2%,.,.,-6%
COc1ccccc1C(=O)Nc1ccc(N2CCN(C(C)=O)CC2)cc1,3%,-16%,100%,5%,7%
CCCCCCCC#Cc1ccccc1/C=N/S(=O)C(C)(C)C (configuration not stated),.,-15%[10 µM],.,.,1%[10 µM]
CC(C)Cn1cc(NC(=O)N2CCN(c3ccc(F)cc3)CC2)c2ccccc2c1=O,-5%,.,-15%,6%,.
S=c1[nH]ccn1-c1cccc(Cl)c1Cl,3%,7.9µM*,-21%,-13%,?
Cc1ccc2nc(-c3ccc(NC(=O)COC(=O)c4cncc(Br)c4)cc3)sc2c1,9%,1.3µM*,-24%,10%,10µM*
COC(=O)c1sc(NC(=S)NC(=O)c2ccc(F)cc2)nc1C,.,0%,.,.,-5%[10 µM]
CCc1ccccc1NC(=O)CSc1nncn2c1cc1oc(C)cc12,.,.,-2%,0%,.
Oc1c(CN2CCN(c3ccccc3)CC2)cc(Br)c2cccnc12,0%,0.56µM*,-23%,?,0.89µM*
CCN(CC)S(=O)(=O)c1cc(OC)ccc1N=Nc1ccc(O)c2ncccc12,-8%,1.3µM*,-10%,0%,1.3µM*
COc1cc(C(=O)N/N=C/c2sc(=O)n(-c3ccccc3)c2Cl)cc(OC)c1OC,-2%,-20%,4%,8%,?
N/C(=N\OC(=O)c1ccc2ccccc2c1)c1ccccn1,-7%,4.5µM*,?,?,7.9µM*
Cc1nn(-c2ccccc2)c2sc(C(=O)O)cc12,-2%,12%,3%,-5%,4%
O=C(COc1cccc(OC(F)F)c1)Nc1ccc(SC(F)F)cc1,9%,19%,10µM*,3%,0%
CCC1SC2=NC(C)=C(C(=O)OCC(C)C)C(/C=C/c3ccccc3OC)N2C1=O (configuration not stated),25%,0%,7.9µM*,7%,-2%
CCCCNc1nc(C)nc2c1nc(-c1ccccc1)n2CC1CCN(C)CC1,.,-11%,.,.,-5%
CCOc1cc(CNCc2cccs2)cc(Br)c1OCC,14%,-6%,10µM*,-10%,0%
C[C@](N)(C(=O)O)c1ccc(-c2nn[nH]n2)cc1,.,41%,.,.,8%
COc1cc(C(=O)Oc2ccccc2/C=N/NC(=O)c2ccc(Cl)cc2)cc(OC)c1OC,1%,6.3µM*,2.8µM*,-26%,11µM*
COc1ccc(-n2c(CCc3ccccc3)nnc2SCC(=O)c2ccc(Cl)cc2)cc1,-9%,4%,?,-21%,?
COc1cc(/C=C/CN2CCC(C(=O)NC(c3ccc(F)cc3)c3ccc4ccccc4n3)CC2)ccc1OC(C)=O (configuration not stated),-5%,.,10µM*,?,.
O=[N+]([O-])c1cc(-c2csc(NCCc3nc4cc(Cl)c(N5CCCCC5)cc4n3CCCO)n2)ccc1Cl,-1%,.,2.2µM*,-20%,.
SMILES,GLP-1R agonist,RORg inh,GLP1R inv ag,GLP1R cytotox,Gal4-VP16 FLuc
Cc1noc(C)c1CSc1nc2ccccc2c(=O)n1-c1ccc(Cl)cc1,0%,11µM*,?,?,5%
COc1ccc(N2CCN(C(=O)c3cccn4c(=O)c5ccc(Cl)cc5nc34)CC2)cc1,.,.,13%,-5%,.
CC(C)NCCCCOc1cccc(Br)c1,-1%,-14%,7.9µM*,-1%,-2%
Cc1nc2sccn2c(=O)c1S(=O)(=O)Nc1cc(Cl)ccc1O,.,.,-5%,-7%,.
CC1(C)Cc2c(c(N3CCOCC3)nc3snc(N)c23)CO1,-22%,?,4µM*,-28%,-15%
CCn1nc(-c2ccccc2)c(-c2ccccc2)c(C(=O)Nc2ccc(NC(C)=O)cc2)c1=O,.,.,-1%,1%,.
COc1ccc(OC)c(NC(=O)c2ccc3nc(C(C)C)oc3c2)c1,.,.,6%,-22%,.
Cn1c(=S)oc2ccccc21,1%,-2%,-12%,0%,-10%
CCOC(=O)CNC(c1ccccc1)c1cc(Br)ccc1NC(=O)CCN1CCOCC1 (configuration not stated),15%,?,-29%,-3%,8.9µM*
CC(=O)C1C(=O)C=C(c2cccs2)CC1c1ccccc1 (configuration not stated),16%,13µM*,?,78%,-8%
NCCC[C@@H](CC(=O)N[C@@H]1CCNC[C@H]1C(=O)N[C@H](CC(=O)N[C@@H](CCC(=O)O)CC(=O)O)Cc1c[nH]c2ccccc12)NC(=O)C[C@H](Cc1ccccc1)NC(=O)[C@@H]1CCCC[C@H]1N,.,-13%,.,.,-2%
O=C(c1cccs1)c1no[n+]([O-])c1C(=O)c1cccs1,-2%,11µM*,?,?,11µM*
CN(C)c1cc(NC(=O)CNC(C)(C)C)c(O)c2c1C[C@@H]1C[C@H]3[C@H](N(C)C)C(=O)C(C(N)=O)=C(O)[C@@]3(O)C(=O)C1=C2O,0%,.,.,.,.
CCOc1ccc(Nc2nc(-c3cccc(Cl)c3)c3c(n2)-c2ccccc2OC3)cc1,.,.,-19%,0%,.
O=C(N/N=C/c1ccc(Cl)cc1Cl)c1n[nH]c2c1CCCC2,1%,17%,?,?,2%
O=C(CNc1ccccc1)NNC1=NCCC1,-3%,?,7%,5%,?
Cc1cc(C(=O)CCl)c(C)n1Cc1ccco1,-33%,7.9µM*,-11%[0.307 µM],13%[0.307 µM],18µM*
Cc1ccc(C2CC(=O)Oc3cc(C)c(Cl)cc32)cc1 (configuration not stated),.,107%,.,.,-11%
CC(C)(C)c1cc(Cc2ccccc2)[nH]n1,-5%,18µM*,0%,-7%,-1%
COC(=O)CNC(c1ccccc1)c1cc(Br)ccc1NC(=O)CCN1CCOCC1 (configuration not stated),-3%,?,?,-13%,14µM*
CCOc1ccc(/C=N/Nc2nc(=O)[nH]nc2C)cc1OC,21%,13µM*,9%,2%,-1%
CCCC(=O)NC(Nc1cc(C(F)(F)F)ccc1Cl)C(Cl)(Cl)Cl (configuration not stated),-7%,?,?,-22%,10µM*
Fc1ccc(-n2c(-c3ccc4ccccc4n3)n[nH]c2=S)cc1Cl,-3%,?,20%,-9%,-10%

# From PubChem BioAssay
